The supplement of paper PMC6658780
Where a name gives a salt, the structure may show the parent alone. ± gives the standard deviation of the averaged measurements.

The molecules below were run on Klebsiella pneumoniae KPC-119 (assay: percent growth inhibition of drug + antibiotic vs DMSO control; higher = more growth inhibition). Details: antibiotic (0.125x MIC): gentamicin; 7 µM.

| Compound | percent growth inhibition [%] |
| --- | --- |
| CCn1cc(C(=O)O)c(=O)c2cc(F)c(N3CCNCC3)nc21 [Enoxacin] | -1.06 ± 6.9 |
| CCCCC(CC)CNC(=N)NC(=N)NCCCCCCNC(=N)NC(=N)NCC(CC)CCCC (configuration not stated) [Alexidine dihydrochloride] | 99.857 ± 0.088 |
| C/C(=C\C(=O)OCCCCCCCCC(=O)O)C[C@@H]1OC[C@H](C[C@@H]2O[C@H]2[C@@H](C)[C@H](C)O)[C@@H](O)[C@H]1O [Mupirocin] | 16.2 ± 3.3 |
| COC(=O)N/N=C/c1c[n+]([O-])c2ccccc2[n+]1[O-] [Carbadox] | 15.7 ± 0.29 |
| CO/N=C(\C(=O)N[C@@H]1C(=O)N2C(C(=O)O)=C(C[N+]3(C)CCCC3)CS[C@H]12)c1csc(N)n1 [Cefepime hydrochloride] | 37.1 ± 3.7 |
| O=C1NCCN1c1ncc([N+](=O)[O-])s1 [Niridazole] | 38.6 ± 6.3 |
| NCC[C@H](O)C(=O)N[C@@H]1C[C@H](N)[C@@H](O[C@H]2O[C@H](CN)[C@@H](O)[C@H](O)[C@H]2O)[C@H](O)[C@H]1O[C@H]1O[C@H](CO)[C@@H](O)[C@H](N)[C@H]1O [Amikacin hydrate] | 30.1 ± 9.4 |
| CC1COc2c(N3CCN(C)CC3)c(F)cc3c(=O)c(C(=O)O)cn1c23 (configuration not stated) [Ofloxacin] | 99.97 ± 0.11 |
| C=CC1=C(C(=O)O)N2C(=O)[C@@H](NC(=O)/C(=N\OCC(=O)O)c3csc(N)n3)[C@H]2SC1 [Cefixime] | 29.8 ± 2 |

Same assay, conditions: antibiotic (0.125x MIC): gentamicin; 20 µM

| Compound | percent growth inhibition [%] |
| --- | --- |
| CCCCC(CC)CNC(=N)NC(=N)NCCCCCCNC(=N)NC(=N)NCC(CC)CCCC (configuration not stated) [Alexidine dihydrochloride] | 99.929 ± 0.046 |
| Nc1nc(/C(=C/CC(=O)O)C(=O)N[C@@H]2C(=O)N3C(C(=O)O)=CCS[C@H]23)cs1 [Ceftibuten] | 99.37 ± 0.26 |
| C/C(=C\C(=O)OCCCCCCCCC(=O)O)C[C@@H]1OC[C@H](C[C@@H]2O[C@H]2[C@@H](C)[C@H](C)O)[C@@H](O)[C@H]1O [Mupirocin] | 41.1 ± 2.1 |
| O=C1NCCN1c1ncc([N+](=O)[O-])s1 [Niridazole] | 95.7 ± 4.1 |
| NCC[C@H](O)C(=O)N[C@@H]1C[C@H](N)[C@@H](O[C@H]2O[C@H](CN)[C@@H](O)[C@H](O)[C@H]2O)[C@H](O)[C@H]1O[C@H]1O[C@H](CO)[C@@H](O)[C@H](N)[C@H]1O [Amikacin hydrate] | 99.83 ± 0.21 |
| CC1COc2c(N3CCN(C)CC3)c(F)cc3c(=O)c(C(=O)O)cn1c23 (configuration not stated) [Ofloxacin] | 99.953 ± 0.055 |
| C=CC1=C(C(=O)O)N2C(=O)[C@@H](NC(=O)/C(=N\OCC(=O)O)c3csc(N)n3)[C@H]2SC1 [Cefixime] | 97.5 ± 3.4 |

Same assay, conditions: antibiotic (0.125x MIC): meropenem; 20 µM

| Compound | percent growth inhibition [%] |
| --- | --- |
| CCCCC(CC)CNC(=N)NC(=N)NCCCCCCNC(=N)NC(=N)NCC(CC)CCCC (configuration not stated) [Alexidine dihydrochloride] | 100.04 ± 0.0019 |
| Nc1nc(/C(=C/CC(=O)O)C(=O)N[C@@H]2C(=O)N3C(C(=O)O)=CCS[C@H]23)cs1 [Ceftibuten] | 94.5 ± 4.1 |
| NCC[C@H](O)C(=O)N[C@@H]1C[C@H](N)[C@@H](O[C@H]2O[C@H](CN)[C@@H](O)[C@H](O)[C@H]2O)[C@H](O)[C@H]1O[C@H]1O[C@H](CO)[C@@H](O)[C@H](N)[C@H]1O [Amikacin hydrate] | 99.71 ± 0.1 |
| CC1COc2c(N3CCN(C)CC3)c(F)cc3c(=O)c(C(=O)O)cn1c23 (configuration not stated) [Ofloxacin] | 99.92 ± 0.12 |

These molecules were tested on Klebsiella pneumoniae NCTC-13439 in the same assay as above. Details: antibiotic (0.125x MIC): ciprofloxacin; 7 µM.

| Compound | percent growth inhibition [%] |
| --- | --- |
| NC1CCN(c2c(F)cc3c(=O)c(C(=O)O)cn(C4CC4)c3c2Cl)C1 (configuration not stated) [Clinafloxacin] | 13.8 ± 8.5 |
| C#C[C@]1(OC(C)=O)CC[C@H]2[C@@H]3CCC4=CC(=NO)CC[C@@H]4[C@H]3CC[C@@]21CC (mixture of isomers) [Norgestimate] | -7.59 ± 3.1 |
| O=C(OCC(O)CO)c1ccccc1Nc1ccnc2cc(Cl)ccc12 (configuration not stated) [Glafenine hydrochloride] | 6.41 ± 16 |
| CC(=O)CCCCn1c(=O)c2c(ncn2C)n(C)c1=O [Pentoxifylline] | 2.24 ± 1.5 |
| NC1CCN(c2nc3c(cc2F)c(=O)c(C(=O)O)cn3-c2ccc(F)cc2F)C1 (configuration not stated) [Tosufloxacin hydrochloride] | 88.1 ± 8.8 |
| NC(=O)N/N=C/c1ccc([N+](=O)[O-])o1 [Nitrofural] | 10.1 ± 18 |
| COc1c(N2CCNC(C)C2)c(F)cc2c(=O)c(C(=O)O)cn(C3CC3)c12 (configuration not stated) [Gatifloxacin] | 26.2 ± 8.2 |
| N=C(NCCCCCCNC(=N)NC(=N)Nc1ccc(Cl)cc1)NC(=N)Nc1ccc(Cl)cc1 [Chlorhexidine] | 38.3 ± 1.2 |
| Cc1c(F)c(N2CCNC(C)C2)cc2c1c(=O)c(C(=O)O)cn2C1CC1 (configuration not stated) [Grepafloxacin] | 18.9 ± 3.6 |
| CCN1CCN(c2cc3c(cc2F)c(=O)c(C(=O)O)cn3C2CC2)CC1 [Enrofloxacin] | 7.59 ± 7.8 |
| Cc1nc2n(c(=O)c1CCN1CCC(c3noc4cc(F)ccc34)CC1)CCCC2 [Risperidone] | 15.5 ± 4.5 |
| COc1c(N2C[C@@H]3CCCN[C@@H]3C2)c(F)cc2c(=O)c(C(=O)O)cn(C3CC3)c12 [Moxifloxacin] | 25.8 ± 7.3 |
